Paper PMC5540273 (PLoS ONE, 2017)

How the values were obtained:
Conditions in all cases: concentration: 1 μM, replicates: in singlicate; n = 1
[1] = tested on: T1, RSK1(Kin.Dom.1-N-terminal)
T1 construct: gene RPS6KA1

[2] = tested on: T2, RSK1(Kin.Dom.2-C-terminal)
T2 construct: gene RPS6KA1

[3] = tested on: T3, RSK2(Kin.Dom.1-N-terminal)
T3 construct: gene RPS6KA3

[4] = tested on: T4, RSK2(Kin.Dom.2-C-terminal)
T4 construct: gene RPS6KA3

[5] = tested on: T5, RSK3(Kin.Dom.1-N-terminal)
T5 construct: gene RPS6KA2

[6] = tested on: T6, RSK3(Kin.Dom.2-C-terminal)
T6 construct: gene RPS6KA2

[7] = tested on: T7, RSK4(Kin.Dom.1-N-terminal)
T7 construct: gene RPS6KA6

[8] = tested on: T8, RSK4(Kin.Dom.2-C-terminal)
T8 construct: gene RPS6KA6

S6K1 = tested on: S6K1
SBK1 = tested on: SBK1
SGK2 = tested on: SGK2
SGK3 = tested on: SGK3
SGK = tested on: SGK
SIK2 = tested on: SIK2
SIK = tested on: SIK
SLK = tested on: SLK
SNARK = tested on: T9, SNARK
T9 construct: gene NUAK2

SNRK = tested on: SNRK
SRC = tested on: SRC
SRMS = tested on: SRMS
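Note: KINOMEscan kinase panel screen.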

SMILES	%Inh [1]	%Inh [2]	%Inh [3]	%Inh [4]	%Inh [5]	%Inh [6]	%Inh [7]	%Inh [8]	%Inh (S6K1)	%Inh (SBK1)	%Inh (SGK2)	%Inh (SGK3)	%Inh (SGK)	%Inh (SIK2)	%Inh (SIK)	%Inh (SLK)	%Inh (SNARK)	%Inh (SNRK)	%Inh (SRC)	%Inh (SRMS)
Cc1ccc(Oc2ccc(Nc3ncnc4cc[nH]c34)cc2C)cn1	5%	8%	0%	0%	16%	16%	9%	6%	7%	44%	5%	5%	12%	0%	21%	10%	6%	32%	16%	22%
CCC(=O)c1c(-c2ccccc2)c2cc(Cl)ccc2c(=O)n1Cc1cc(S(C)(=O)=O)n(CC(F)F)n1	2%	0%	5%	0%	0%	0%	13%	1%	0%	0%	0%	0%	0%	2%	0%	0%	10%	0%	7%	0%
Cc1ccccc1COc1cc(-n2cnc3cc(Cl)ccc32)sc1C(N)=O [GW813349]	16%	0%	2%	49%	5%	0%	0%	42%	8%	0%	6%	1%	0%	0%	4%	73%	4%	3%	0%	0%
Cc1nn2c(=O)cc(N3CCOCC3)nc2n1Cc1cccc(Cl)c1Cl [GSK2342769]	0%	0%	9%	3%	25%	0%	5%	0%	1%	14%	0%	0%	0%	0%	0%	4%	0%	0%	4%	0%
Nc1nc(-c2ccccc2F)c(-c2ccnc3ccccc23)s1 [GW560459]	0%	35%	6%	95.6%	0%	1%	0%	89%	0%	6%	1%	5%	15%	0%	0%	4%	8%	0%	0%	0%
COc1cc(Nc2nccc(N3CCC(NC(=O)C(C)c4ccc(Cl)cc4)C3)n2)cc(OC)c1OC (centres unmarked) [GSK1379757]	21%	0%	2%	1%	0%	0%	0%	5%	0%	12%	0%	0%	0%	0%	1%	1%	19%	0%	13%	0%
Nc1n[nH]c2nnc(-c3ccccc3)c(-c3ccccc3)c12 [GW554060]	0%	1%	4%	29%	4%	0%	10%	8%	0%	13%	0%	1%	24%	0%	0%	24%	0%	0%	0%	0%
CCC(=O)c1c(-c2ccccc2)c2cc(Cl)ccc2c(=O)n1Cc1cc(S(C)(=O)=O)n(CCC(C)(C)O)n1	0%	0%	9%	0%	11%	5%	39%	23%	0%	0%	4%	0%	4%	7%	11%	21%	1%	27%	0%	0%
CN(C)c1cc(-c2ccc3c(N)n[nH]c3c2)nc(N)n1 [GSK2219329]	11%	0%	0%	0%	0%	4%	0%	14%	2%	7%	0%	3%	5%	0%	0%	13%	0%	0%	12%	0%
FC(F)(F)c1ccc(-c2ncn(CCCN3CCOCC3)c2-c2ccncc2)cc1 [SB-217780]	11%	6%	0%	28%	32%	19%	1%	44%	0%	13%	25%	0%	5%	0%	0%	0%	0%	18%	0%	0%
O=C(Nc1n[nH]c2nc(-c3ccccc3)c(Br)cc12)C1CC1 [SB-708998]	0%	0%	7%	29%	0%	0%	18%	2%	0%	17%	0%	0%	5%	0%	5%	20%	4%	18%	4%	0%
O=C(Nc1ccc2c(c1)OCO2)NC1CCN(c2ccnc(NCc3ccc(F)cc3)n2)CC1 [GSK1379859]	1%	0%	3%	99.5%	0%	0%	0%	0%	8%	11%	0%	0%	0%	0%	0%	12%	0%	0%	17%	0%
COc1ccc(-n2cnc3c(N)ncnc32)cc1 [SKF-97236]	0%	0%	11%	22%	9%	0%	9%	36%	9%	13%	6%	11%	0%	14%	0%	11%	24%	0%	0%	0%
CCS(=O)c1ccc(-c2coc3ccc(-c4nnc(C)o4)cc23)cc1 (centres unmarked)	0%	18%	5%	0%	3%	11%	18%	6%	8%	0%	13%	23%	7%	5%	13%	0%	30%	0%	0%	0%
COc1cc2ncn(-c3cc(OCCCc4ccccc4)c(C(N)=O)s3)c2cc1OC [GSK205189]	2%	10%	7%	2%	0%	0%	12%	18%	0%	0%	0%	0%	0%	0%	2%	79%	0%	0%	0%	0%
Fc1cccc(CSc2nnc(-c3ccc4c(c3)CCO4)o2)c1	0%	23%	14%	18%	0%	8%	15%	16%	9%	0%	24%	9%	8%	0%	12%	5%	12%	10%	5%	0%
Nc1nccc2scc(-c3ccc4c(c3)CCN4C(=O)Cc3ccccc3)c12 [GSK2576924]	9%	20%	0%	0%	8%	7%	0%	11%	2%	2%	0%	16%	0%	4%	0%	14%	16%	3%	2%	10%
COc1ccc(Nc2nccc(N3CCC(NS(=O)(=O)c4ccc(NC(C)=O)cc4)C3)n2)cc1 (centres unmarked) [GSK1379729]	0%	0%	0%	18%	6%	0%	0%	5%	0%	4%	14%	0%	10%	18%	2%	18%	2%	9%	6%	0%
COc1cc2ncn(-c3cc(OCc4ccncc4Br)c(C(N)=O)s3)c2cc1OC [GW854278]	0%	22%	19%	0%	20%	0%	25%	7%	0%	2%	3%	16%	4%	6%	26%	95.9%	0%	0%	0%	0%
